# NPC1 prom act – activates the NPC1 promoter; Huh7 NPC1 promoter luciferase reporter, 24 h; Potency, µM (titrated, usually from 9.22 µM), without a hit: top-dose activation, most hits filed as activators; 2.4% of 320,000 active; also: % of control where 0% means no effect; nearly all actives have a fitted effect of over 60% in size
#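 NPC1 promoter–luciferase Huh7 cells; 24 h compound; luminescence.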
# ELG1 repair inh – inhibitors of ELG1-dependent DNA repair in HEK293T cells | HEK293T ELG1-luciferase reporter, luminescence, 16 h; DNA damage induced by 5-fluorouridine | Potency, µM (top dose mostly 46.1 µM), inactives show at the top dose activity change, negative = inhibition, hits mostly inhibitors | 2.3% of 330,000 active | AID 504467; also: % is scaled to controls: 0 for no effect and ±100 for the full control effect; nearly all actives have a fitted effect of over 55% in size
#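 In this reporter screen, reduction of luminescence relative to DMSO vehicle indicated activity. Compounds and 5-fluorouridine were added together to 2,000 cells per well, incubated for 16 hr at 37 °C, then developed with ONE-Glo.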
# ELG1 genotox – inducers of genotoxicity in HEK293T ELG1-luciferase cells; Potency, µM (top dose mostly 46 µM), for the others: at the highest dose activity change, positive = activation, usual class: activators; 1.3% of 330,000 active; HEK293T ELG1-luciferase reporter, luminescence, 16 h; AID 504466; also: % of control where 0% means no effect; nearly all actives have a fitted effect of over 60% in size
#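 Cells (2,000/well) expressing the ELG1-luciferase fusion are dosed by pin tool and kept 16 hr at 37 °C, 5% CO2. Signal comes from ONE-Glo luciferase reagent after 30 min at room temperature.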
# FLuc counter – counter-screen for miR-21 project: firefly luciferase inhibitors or activators | P08659 | purified FLuc, Km substrates, luminescence inhibition | 6.9% of 360,000 active | Potency, µM (top dose mostly 57.5 µM), for the others: at the top dose activity change, negative = inhibition, most hits filed as inhibitors | AID 588342;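 also: plate controls were vehicle for no effect and reference inhibitor for full effect; nearly all actives have a fitted effect of over 55% in size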
# Target sequence (P08659 whole entry, looked up): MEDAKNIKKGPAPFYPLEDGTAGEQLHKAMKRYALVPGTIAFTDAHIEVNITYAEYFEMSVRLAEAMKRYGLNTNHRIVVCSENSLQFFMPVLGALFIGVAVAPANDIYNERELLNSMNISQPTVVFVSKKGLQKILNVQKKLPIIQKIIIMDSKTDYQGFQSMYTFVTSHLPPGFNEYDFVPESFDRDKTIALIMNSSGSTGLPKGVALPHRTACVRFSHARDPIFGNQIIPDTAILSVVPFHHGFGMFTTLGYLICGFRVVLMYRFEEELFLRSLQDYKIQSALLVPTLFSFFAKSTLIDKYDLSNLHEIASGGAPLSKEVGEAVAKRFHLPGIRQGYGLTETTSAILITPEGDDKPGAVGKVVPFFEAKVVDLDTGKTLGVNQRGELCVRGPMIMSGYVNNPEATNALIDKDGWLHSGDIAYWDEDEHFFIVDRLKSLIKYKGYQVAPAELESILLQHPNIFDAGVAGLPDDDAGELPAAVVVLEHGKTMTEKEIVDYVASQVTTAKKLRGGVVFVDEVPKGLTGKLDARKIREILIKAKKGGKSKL
#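 Purified P. pyralis luciferase, 10 nM final, with Km-level 10 uM D-luciferin and 10 uM ATP in 50 mM Tris acetate pH 7.5, 10 mM Mg acetate, 0.01% Tween-20, 0.05% BSA; 6-point qHTS titration about 60 µM downward; luminescence read.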
# Rab9 promoter act – Rab9 promoter activation; Huh7 Rab9 promoter-luciferase reporter, luminescence, 24 h; Potency, µM (series often up to 9.22 µM), inactives show at the top dose activation, negative = inhibition, hits mostly activators; 2.8% of 320,000 active; also: % of control where 0% means no effect; nearly all actives have a fitted effect of over 60% in size
#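 Steps: seed 1500 Huh7 Rab9-luc cells per well, rest 2 h at 37 °C; add compound in DMSO; incubate 24 h; add luciferase reagent, 10 min ambient; read luminescence.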
# SMN2 splice up – increases expression of the SMN2 splice variant | HEK293 SMN2-luciferase splicing reporter, luminescence, 30-36 h | Potency, µM (series often up to 46.1 µM), without a hit: top-dose activity change, positive = activation, usual class: activators | 2.8% of 210,000 active | AID 1458; also: % of control where 0% means no effect; nearly all actives have a fitted effect of over 55% in size
#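 HEK293 cells carry an SMN2 minigene-luciferase reporter in which exon 7 inclusion puts luciferase in frame. Cells were seeded at 2000 cells/well, attached for 10-12 hours, then exposed to compounds for 30-36 hours at 37C before ONE-Glo luminescence.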
# An asterisk follows results filed as active; ? = inconclusive; · = no result shown; [ ] = dose if it differs, or a comment. Compounds with a hit are over-represented: about 9.3% of the library has one in this group of screens. Calls follow the shape of the dose curve; as a rule, active = well fitted curve in the direction sought with a large enough effect; inconclusive = small, poorly fitted or top-dose-only effect, or another doubt; inactive = no such curve, though single readings can be large; an effect the other way counts as inactive or inconclusive. Potency is read from the fitted curve at half-maximal effect.
SMILES,NPC1 prom act,ELG1 repair inh,ELG1 genotox,FLuc counter,Rab9 promoter act,SMN2 splice up
COc1cccc(NC(=O)c2cnn(-c3ccccc3)c2C)c1,?,?,1.8µM*,1.5µM*,13µM*,·
CCOc1ccc(NC(=O)c2[nH]c(C)c(C(C)=O)c2C)cc1,?,?,?,15µM*,?,·
COc1ccc(C(=O)Nc2cc(C)on2)cc1,2µM*,?,?,6.7µM*,1.8µM*,13µM*
CS(=O)(=O)Nc1cccc(C2=NN(C(=O)CCC(=O)O)C(c3cccs3)C2)c1 (configuration not stated),0%,-1%,0%,0%,?,·
O=C(O)c1cccc(Nc2ncnc3c2cnn3-c2ccccc2)c1,1.3µM*,?,?,2.1µM*,3.2µM*,13µM*
CC(C)c1nc2ccc(C(=O)NCc3ccccc3Br)cc2o1,·,·,·,-12%,·,·
CC(NC(=O)COc1ccc(/C=N/NC(=O)CO)cc1)c1ccccc1 (configuration not stated),0%,17%,2%,4%,0%,·
CN(CC(=O)NCc1ccc2c(c1)OCO2)S(=O)(=O)c1ccc(Br)s1,11%,-5%,-4%,5%,-1%,1%
COc1ccc(CNS(=O)(=O)c2cc(-c3cc(C)no3)ccc2C)cc1OC,-2%,23µM*,-1%[9.26 µM],-1%,-1%,·
CCCOc1ccccc1NC(=O)c1ccc([N+](=O)[O-])cc1,27%,-15%,11%,-1%,20%,-16%
CC(C)Oc1ccc(C(=O)Nc2cccc(S(=O)(=O)N3CCCC3)c2)cc1,·,23µM*,-2%,·,·,·
CC(C)c1ccccc1NC(=O)c1ccc2ncsc2c1,2%,?,13%,?,-2%,·
CN(C)c1ccc(Nc2nc(-c3cccnc3)cs2)cc1,3.5µM*,?,1.5µM*,0.43µM*,0.89µM*,16µM*
Cn1c(=O)c(=O)n(C)c2cc(C(=O)NCc3ccccc3Cl)ccc21,·,·,·,-10%,·,0%
Cc1ccc(NC(=O)c2cncc(Br)c2)cc1S(=O)(=O)N(C)C,?,?,?,9.5µM*,?,11µM*
Cc1sc2nc(-c3ccccc3)oc(=O)c2c1C,20%,13%,3%,5.4µM*,21%,·
COc1ccc(Nc2nc3ccccc3c3nnc(C)n23)cc1Cl,·,·,·,24µM*,·,0%
C=CCn1c(SCC(=O)c2cccs2)nc2sc(CC)cc2c1=O,-4%,21µM*,-22%,4%,0%,-43%
C[C@@H]1COC(=O)CCC/C=C\C[C@@H](CC(=O)N(CCO)Cc2ccccc2)C(=O)N1,·,19%,0%,·,·,·
CCC[C@H](CN[C@@H](CNC)[C@H](C)CC)NCCc1cc(C(F)(F)F)cc(C(F)(F)F)c1,-6%,21µM*,-12%,-1%,-7%,·
CCCC[C@H]1COCCS(=O)(=O)N1Cc1ccc(Br)cc1,0%,-58%,1%,4%,-1%,·
Cc1ccccc1C(=O)NNC(=O)/C=C/c1ccccc1,0%,25%,2%,-6%,4%,18%
Cc1ccc(Cn2nc(C)c(C(=O)NCC(c3ccc(F)cc3)N3CCOCC3)c2Cl)cc1 (configuration not stated),0%,?,-6%,5%,-4%,·
COc1ccc(OCC(=O)Nc2ccc(N3CCOCC3)c(Cl)c2)cc1,1%,?,-11%,-17%,0%,21%
CCC(=O)[C@@]1(C)[C@H](C)C[C@H]2[C@@H]3CCC4=CC(=O)C=C[C@]4(C)[C@H]3[C@@H](O)C[C@@]21C,-1%,?,7%,-1%,-2%,·
SMILES,NPC1 prom act,ELG1 repair inh,ELG1 genotox,FLuc counter,Rab9 promoter act,SMN2 splice up
CC(C)c1ccc(Nc2ncnc3c2nc2n3CCCC2)cc1,·,·,·,5.4µM*,·,·
COc1ccc(NC(=O)c2cc(-c3ccc4c(c3)OCO4)on2)cc1,-1%,1%,3%,-8%,-2%,·
COc1cc(CCN2C(=O)c3cccc4cccc(c34)C2=O)c(S(=O)(=O)N2CCC(C)CC2)cc1OC,-4%,21µM*,-7%,?,-3%,5%
CCC1(c2ccc(F)cc2)NC(=O)N(CC(=O)N2CCN(C(=O)c3ccco3)CC2)C1=O (configuration not stated),·,11%,1%,·,·,·
CCCCc1ccc(Nc2ncccc2C#N)cc1,?,?,?,9.5µM*,2.8µM*,?
CCn1cc([N+](=O)[O-])c(C(=O)NCc2ccc3c(c2)OCO3)n1,2%,3%,-1%,3%,-1%,·
CCCc1ccc(C(=O)Cn2nc(C(=O)O)c3ccccc3c2=O)cc1,-1%,2%,0%,?,0%,-4%
CCOc1ccc(CCNC(=O)c2nn(C)c3c2CS(=O)(=O)c2ccccc2-3)cc1OCC,3%,18µM*,-13%,2%,2%,·
COc1ccc(-n2c3c(c(=O)[nH]c2=O)C(NC(C)=O)(C(F)(F)F)C(=O)N3)cc1 (configuration not stated),-3%,-8%,0%,-2%,3%,7%
c1ccc2c(c1)ncn2CCCOc1ccc2c(c1)CCC2,16%,-2%,23%,15µM*,0%,-29%
Nc1c(-c2ccccc2)cnc2cc(-c3ccccc3)nn12,1.4µM*,?,2.6µM*,0.6µM*,0.71µM*,4.5µM*
N#C/C(=C\c1ccc(N2CCCC2)c([N+](=O)[O-])c1)c1nc2ccccc2[nH]1,?,?,12%,5.4µM*,?,-11%
COc1ccc(C(=O)Nc2cccc(-c3cn4ccsc4n3)c2)cc1OC,·,·,·,3.4µM*,·,·
COc1ccc2nc(NC(=S)N(C)C)sc2c1,0.71µM*,?,0.82µM*,1.9µM*,0.63µM*,-18%
CC(=O)Nc1nonc1-c1nnc(SCc2ccccc2)n1C,·,·,·,-7%,·,·
COCCn1c(COc2ccc(C)cc2)nc2ccccc21,?,?,11%,9.5µM*,?,7%
Cc1noc(C)c1NC(=O)N(C)C[C@H]1Oc2ccc(NC(=O)C3CCCCC3)cc2C(=O)N([C@H](C)CO)C[C@@H]1C,·,16%,7%,·,·,·
NC(=O)c1cnn(-c2cc(Oc3ccccc3)ncn2)c1N,3.2µM*,?,?,?,2.5µM*,·
COc1cc(C(=S)N2CCCC2)ccc1OS(=O)(=O)c1ccc(NC(C)=O)cc1,-3%,?,-18%,5%,-2%,-68%
